# Reference: PubChem BioAssay (EPA / NIEHS)
# Results filed as inconclusive are left out. The source holds several records for some structures; these can differ, active in one and inactive in another. Activity calls are given as the source filed them. The calls were made as follows: active = hit-call score of the fitted dose curve at least 0.9, where 1 is the maximum; inconclusive = response in the unintended direction; inactive = score below 0.9.
# How the values were obtained:
# [1] = molecular target: rat Gamma-Aminobutyric Acid Type A Receptor, Non-Selective (GABAR-NonSelective), Gabra1 (gene 29705) (UniProt P62813); test: NVS_LGIC_rGABAR_NonSelective: NovaScreen (NVS) Ligand-Gated Ion Channel Assay for rat Gamma-Aminobutyric Acid Type A Receptor, Non-Selective (GABAR-NonSelective) (AID 2283326)
# rat Gamma-Aminobutyric Acid Type A Receptor, Non-Selective (GABAR-NonSelective), Gabra1 (gene 29705), sequence (P62813 whole entry, looked up): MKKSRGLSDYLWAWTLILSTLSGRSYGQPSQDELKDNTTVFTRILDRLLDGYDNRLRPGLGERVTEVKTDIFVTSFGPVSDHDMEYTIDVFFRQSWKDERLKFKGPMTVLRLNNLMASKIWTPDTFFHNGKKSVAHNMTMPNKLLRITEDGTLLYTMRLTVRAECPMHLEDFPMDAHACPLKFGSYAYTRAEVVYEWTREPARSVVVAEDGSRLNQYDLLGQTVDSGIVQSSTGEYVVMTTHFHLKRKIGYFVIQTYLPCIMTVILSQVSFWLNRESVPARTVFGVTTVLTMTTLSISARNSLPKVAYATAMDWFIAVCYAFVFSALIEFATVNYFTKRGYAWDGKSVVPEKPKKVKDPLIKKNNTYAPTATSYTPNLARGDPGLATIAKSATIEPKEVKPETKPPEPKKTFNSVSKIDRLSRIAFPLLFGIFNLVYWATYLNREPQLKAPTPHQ
# Procedure, shortened: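 Radioligand displacement on rat whole-brain extract, 1 h, filter scintillation readout; signal loss fitted versus DMSO. Primary screen in duplicate at 25 uM; hits (e.g. ≥30% inhibition) retested in concentration-response up to 50 uM.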
# [2] = molecular target: Estrogen receptor (Homo sapiens) (UniProt P03372); test: OT_ER_ERaERa_0480: Odyssey Thera (OT) 8-hour HEK293T Protein-Complementation Assay for Estrogen Receptor-alpha/-alpha Homodimer (AID 2283351);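 also: rise in fluorescence from reassembled reporter fragments on ERα LBD homodimer in nucleus or whole cell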
# Estrogen receptor (Homo sapiens), sequence (P03372 whole entry, looked up, the tested form may be a part): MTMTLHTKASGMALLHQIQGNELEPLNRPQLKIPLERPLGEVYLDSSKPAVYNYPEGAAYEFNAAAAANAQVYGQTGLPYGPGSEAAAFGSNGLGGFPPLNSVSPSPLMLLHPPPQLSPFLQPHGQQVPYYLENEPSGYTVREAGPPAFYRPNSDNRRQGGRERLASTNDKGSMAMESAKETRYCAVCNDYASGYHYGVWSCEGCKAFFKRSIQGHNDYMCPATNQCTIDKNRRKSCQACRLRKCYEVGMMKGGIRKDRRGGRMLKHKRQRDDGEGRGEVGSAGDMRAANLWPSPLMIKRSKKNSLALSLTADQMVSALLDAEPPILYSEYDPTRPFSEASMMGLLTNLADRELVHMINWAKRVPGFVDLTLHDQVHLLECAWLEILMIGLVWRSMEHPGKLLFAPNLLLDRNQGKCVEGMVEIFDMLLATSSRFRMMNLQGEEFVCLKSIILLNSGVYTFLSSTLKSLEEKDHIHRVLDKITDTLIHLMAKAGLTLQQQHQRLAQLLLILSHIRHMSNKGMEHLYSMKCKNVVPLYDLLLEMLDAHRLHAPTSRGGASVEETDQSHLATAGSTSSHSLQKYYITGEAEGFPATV
# Procedure, shortened: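 HEK293T, stable ERα LBD (aa 310-547) PCA homodimer; 8 h compound exposure; fluorescence intensity, laser scanning cytometer; positive fitting direction, DMSO baseline.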
# [3] = molecular target: T1, Estrogen receptor (Homo sapiens) + Estrogen receptor beta (Homo sapiens) (UniProt P03372+Q92731); test: OT_ER_ERaERb_0480: Odyssey Thera (OT) 8-hour HEK293T Protein-Complementation Assay for Estrogen Receptor-alpha/-beta Heterodimer (AID 2283352)
# T1 sequence (P03372 whole entry, looked up, the tested form may be a part): as above
# T1 sequence (Q92731 whole entry, looked up, the tested form may be a part): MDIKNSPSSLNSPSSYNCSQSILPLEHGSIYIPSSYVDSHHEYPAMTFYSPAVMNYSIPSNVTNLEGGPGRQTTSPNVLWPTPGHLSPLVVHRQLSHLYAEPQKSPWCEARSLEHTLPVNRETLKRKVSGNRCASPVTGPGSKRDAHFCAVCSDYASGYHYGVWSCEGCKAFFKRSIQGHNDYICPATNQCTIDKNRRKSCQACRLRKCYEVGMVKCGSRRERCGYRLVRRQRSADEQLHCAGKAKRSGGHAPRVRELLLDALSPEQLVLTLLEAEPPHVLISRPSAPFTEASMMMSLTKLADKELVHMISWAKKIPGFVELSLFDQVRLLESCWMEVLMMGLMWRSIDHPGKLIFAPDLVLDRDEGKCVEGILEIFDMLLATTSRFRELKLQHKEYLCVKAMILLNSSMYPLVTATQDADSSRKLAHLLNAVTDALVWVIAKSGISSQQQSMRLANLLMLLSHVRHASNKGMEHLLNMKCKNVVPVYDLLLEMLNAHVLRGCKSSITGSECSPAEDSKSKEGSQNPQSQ
# Procedure, shortened: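 HEK293T protein-fragment complementation assay of ER-alpha/ER-beta LBD heterodimerisation, read 8 h after dosing. Mean nuclear/cytoplasmic fluorescence intensity measured by laser scanning cytometry; gain of signal fitted relative to DMSO.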
# [4] = molecular target: T1, Estrogen receptor (Homo sapiens) + Estrogen receptor beta (Homo sapiens); test: OT_ER_ERaERb_1440: Odyssey Thera (OT) 24-hour HEK293T Protein-Complementation Assay for Estrogen Receptor-alpha/-beta Homodimer (AID 2283356);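 also: heteromer of ER alpha and ER beta binding domains; hits raise reporter fluorescence and both agonists and antagonists give an increase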
# Procedure, shortened: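 HEK293T stably expressing a PCA of ER alpha LBD (aa 310-547) and ER beta LBD (aa 263-489). After 24 h compound exposure, mean fluorescence intensity in nucleus (agonists) or nucleus and cytoplasm (antagonists) measured by laser scanning cytometry versus vehicle.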
# [5] = molecular target: Estrogen receptor beta (Homo sapiens) (UniProt Q92731); test: OT_ER_ERbERb_0480: Odyssey Thera (OT) 8-hour HEK293T Protein-Complementation Assay for Estrogen Receptor-beta/-beta Homodimer (AID 2283357);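 also: active means signal gain over DMSO baseline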
# Estrogen receptor beta (Homo sapiens), sequence (Q92731 whole entry, looked up, the tested form may be a part): as above
# Procedure, shortened: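 Cells (HEK293T, stable ER-beta LBD PCA pair) are treated 8 hours, fixed and Draq5-stained; signal is fluorescence intensity increase relative to vehicle, fitted in the gain direction.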
# [6] = molecular target: Retinoic acid receptor alpha (Homo sapiens) (UniProt P10276); test: NVS_NR_hRAR_Antagonist: NovaScreen (NVS) Nuclear Receptor Binding Assay for human Retinoic Acid Alpha Receptor Antagonism (RAR) (AID 2283358)
# Retinoic acid receptor alpha (Homo sapiens), sequence (P10276 whole entry, looked up): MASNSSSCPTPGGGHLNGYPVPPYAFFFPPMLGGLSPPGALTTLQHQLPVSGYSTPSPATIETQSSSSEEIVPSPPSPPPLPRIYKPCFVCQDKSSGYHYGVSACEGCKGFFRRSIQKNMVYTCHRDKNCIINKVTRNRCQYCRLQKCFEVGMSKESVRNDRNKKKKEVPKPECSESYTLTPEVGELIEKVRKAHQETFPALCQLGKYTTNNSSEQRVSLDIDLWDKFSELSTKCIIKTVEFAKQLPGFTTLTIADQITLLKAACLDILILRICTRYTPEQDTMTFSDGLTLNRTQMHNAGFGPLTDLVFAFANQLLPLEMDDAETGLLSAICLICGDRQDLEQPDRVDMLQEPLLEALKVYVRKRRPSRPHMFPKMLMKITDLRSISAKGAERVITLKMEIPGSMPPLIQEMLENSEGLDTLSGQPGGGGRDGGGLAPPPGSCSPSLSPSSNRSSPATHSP
# Procedure, shortened: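 TR-FRET, cell-free, antagonist format; 2 h incubation after dosing; DMSO = baseline; signal loss fitted; 25 uM duplicate primary, then conc. series.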
# [7] = NVS_IC_rCaBTZCHL: NovaScreen (NVS) Ion Channel Assay for Calcium Channel, Type L, Benzothiazepine Site (CaBTZCHL) (AID 2283337)
# Procedure, shortened: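 Scintillation counting of filter-bound radioligand gave the read-out, with reduced binding versus DMSO scored as activity. Membranes came from rat cortex and were read 1.5 h after compound addition. Chemicals were screened first in duplicate at 25 uM.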
# [8] = molecular target: Estrogen receptor (Homo sapiens) (UniProt P03372); test: OT_ER_ERaERa_1440: Odyssey Thera (OT) 24-hour HEK293T Protein-Complementation Assay for Estrogen Receptor-alpha/-alpha Homodimer (AID 2283349);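 also: hits raise fluorescence above DMSO for agonists and antagonists alike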
# Procedure, shortened: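 Protein-fragment complementation between two human ERα ligand-binding domains (aa 310-547) in stably transfected HEK293T cells was monitored after 24 h treatment, using fluorescence intensity relative to vehicle controls.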
# [9] = molecular target: rat Peripheral-type Benzodiazepine Receptor (PBR), Tspo (gene 24230) (UniProt P16257); test: NVS_MP_rPBR: NovaScreen (NVS) Membrane Protein Assay for rat Peripheral-type Benzodiazepine Receptor (PBR) (AID 2283335)
# rat Peripheral-type Benzodiazepine Receptor (PBR), Tspo (gene 24230), sequence (P16257 whole entry, looked up): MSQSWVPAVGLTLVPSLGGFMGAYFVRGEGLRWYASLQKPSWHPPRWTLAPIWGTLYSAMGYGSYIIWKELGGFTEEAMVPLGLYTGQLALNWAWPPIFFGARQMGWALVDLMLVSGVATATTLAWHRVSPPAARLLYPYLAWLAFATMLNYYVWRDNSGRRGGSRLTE
# Procedure, shortened: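 Rat kidney membranes; radioligand binding with displacement, filter-based scintillation counting, 1 h incubation. Primary screen in duplicate at 25 uM, actives followed in concentration series; loss of binding vs DMSO.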
# [10] = molecular target: human Peroxisome Proliferator-activated Receptor alpha (PPARa), PPARA (gene 5465) (UniProt Q07869); test: NVS_NR_hPPARa: NovaScreen (NVS) Nuclear Receptor Binding Assay for human Peroxisome Proliferator-activated Receptor alpha (PPARa) (AID 2283359);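 also: activity means loss of TR-FRET signal versus DMSO baseline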
# human Peroxisome Proliferator-activated Receptor alpha (PPARa), PPARA (gene 5465), sequence (Q07869 whole entry, looked up): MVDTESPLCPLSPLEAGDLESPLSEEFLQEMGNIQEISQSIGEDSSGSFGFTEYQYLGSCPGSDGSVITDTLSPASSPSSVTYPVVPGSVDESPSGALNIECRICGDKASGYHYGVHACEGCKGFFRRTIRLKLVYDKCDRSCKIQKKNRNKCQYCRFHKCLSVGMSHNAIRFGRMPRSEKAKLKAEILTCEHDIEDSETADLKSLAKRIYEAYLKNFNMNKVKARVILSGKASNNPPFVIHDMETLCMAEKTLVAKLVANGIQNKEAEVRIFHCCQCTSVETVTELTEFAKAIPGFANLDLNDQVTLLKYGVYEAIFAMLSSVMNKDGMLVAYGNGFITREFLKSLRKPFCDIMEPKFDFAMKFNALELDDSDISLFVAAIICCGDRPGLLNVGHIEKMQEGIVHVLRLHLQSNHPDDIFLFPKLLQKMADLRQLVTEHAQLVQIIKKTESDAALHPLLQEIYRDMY
# Procedure, shortened: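 Chemicals were first screened in duplicate at 25 uM, and active ones were retested across concentration series. Binding was monitored by TR-FRET one hour after dosing, with decreased signal against DMSO counted as activity.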
# [11] = molecular target: rat Neonicotinoid receptor (NNR), Chrna7 (gene 25302) (UniProt Q05941); test: NVS_LGIC_rNNR_BungSens: NovaScreen (NVS) Ligand-Gated Ion Channel Assay for rat Neonicotinoid receptor (NNR) (AID 2283315)
# rat Neonicotinoid receptor (NNR), Chrna7 (gene 25302), sequence (Q05941 whole entry, looked up): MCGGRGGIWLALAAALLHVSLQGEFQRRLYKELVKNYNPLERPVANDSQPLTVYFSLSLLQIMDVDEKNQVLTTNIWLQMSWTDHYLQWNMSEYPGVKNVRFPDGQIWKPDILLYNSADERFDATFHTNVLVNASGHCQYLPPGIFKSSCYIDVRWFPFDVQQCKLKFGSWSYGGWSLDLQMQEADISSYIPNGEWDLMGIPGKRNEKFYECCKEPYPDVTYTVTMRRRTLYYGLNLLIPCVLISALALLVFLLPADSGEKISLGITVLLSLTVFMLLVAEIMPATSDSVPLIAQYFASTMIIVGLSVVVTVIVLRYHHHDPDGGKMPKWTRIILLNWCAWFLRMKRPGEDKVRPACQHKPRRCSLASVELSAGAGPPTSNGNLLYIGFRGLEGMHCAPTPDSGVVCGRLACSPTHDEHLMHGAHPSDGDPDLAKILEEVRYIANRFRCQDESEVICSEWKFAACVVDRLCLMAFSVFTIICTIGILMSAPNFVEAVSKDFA
# Procedure, shortened: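 Radioligand displacement binding on rat cortical membranes, 2.5 h incubation, filtration and scintillation counting. Loss of specific binding fitted relative to DMSO.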
# [12] = molecular target: Sodium channel protein type 1 subunit alpha (Rattus norvegicus) (UniProt P04774); test: NVS_IC_rNaCh_site2: NovaScreen (NVS) Ion Channel Assay for rat Sodium Channel, Site 2 (NaCh) (AID 2283322);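 also: hit means loss of radioligand binding signal relative to DMSO so AC50 marks displacement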
# Procedure, shortened: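 Membranes: rat forebrain. Format: competitive radioligand displacement, filter separation, scintillation readout, 1 h exposure. Primary screen in duplicate at 25 uM; actives retested in concentration series.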
# [13] = molecular target: bovine Estrogen Receptor (ER), ESR1 (gene 407238) (UniProt P49884); test: NVS_NR_bER: NovaScreen (NVS) Nuclear Receptor Binding Assay for bovine Estrogen Receptor (ER) (AID 2283345);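 also: actives lower the bound radioligand count which means they displace the ER ligand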
# bovine Estrogen Receptor (ER), ESR1 (gene 407238), sequence (P49884 whole entry, looked up): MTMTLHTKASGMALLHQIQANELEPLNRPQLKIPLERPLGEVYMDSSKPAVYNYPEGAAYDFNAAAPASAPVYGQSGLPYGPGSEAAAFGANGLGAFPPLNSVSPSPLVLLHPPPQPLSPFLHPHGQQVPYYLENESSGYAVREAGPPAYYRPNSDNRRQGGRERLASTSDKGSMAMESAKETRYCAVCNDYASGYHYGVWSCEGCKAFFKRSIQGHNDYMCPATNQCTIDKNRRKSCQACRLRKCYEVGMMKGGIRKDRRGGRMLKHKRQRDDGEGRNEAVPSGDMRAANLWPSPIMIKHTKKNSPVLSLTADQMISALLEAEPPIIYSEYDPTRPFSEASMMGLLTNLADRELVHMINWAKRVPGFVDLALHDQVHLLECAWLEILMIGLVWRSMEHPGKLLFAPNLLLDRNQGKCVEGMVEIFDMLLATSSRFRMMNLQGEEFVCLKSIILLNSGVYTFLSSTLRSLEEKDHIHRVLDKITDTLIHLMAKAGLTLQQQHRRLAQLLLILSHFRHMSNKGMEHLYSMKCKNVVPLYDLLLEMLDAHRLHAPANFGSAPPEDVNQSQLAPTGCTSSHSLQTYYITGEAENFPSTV
# Procedure, shortened: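 Scintillation counting of displaced radioligand gave the readout; bovine uterine membrane extract supplied the receptor. Measured 18 h post-dose, normalized to DMSO baseline. Single 25 uM duplicate screen preceded concentration-response follow-up.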
# [14] = molecular target: Estrogen receptor (Homo sapiens) (UniProt P03372); test: NVS_NR_hER: NovaScreen (NVS) Nuclear Receptor Binding Assay for human Estrogen Receptor (ER) (AID 2283348)
# Procedure, shortened: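 Scintillation signal from bound radioligand was measured 18 hours after chemical addition to cell-free MCF7 protein extracts, with DMSO as baseline. Activity was scored as signal loss; compounds ran first at 25 uM in duplicate.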
# [15] = molecular target: chimpanzee Androgen Receptor (AR), AR (gene 747460) (UniProt O97775); test: NVS_NR_cAR: NovaScreen (NVS) Nuclear Receptor Binding Assay for chimpanzee Androgen Receptor (AR) (AID 2283346);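 also: radioligand displacement from AR measured by scintillation counting in a cell-free assay; a loss of bound radioligand signal versus DMSO counts as binding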
# Procedure, shortened: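 Cell-free competition binding with insect-cell (Sf9/Sf21) extracted chimpanzee AR; scintillation signal from lysate at 72 h. Screened in duplicate at 25 uM, then concentration-response for actives; fitting relative to DMSO.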
# [16] = molecular target: human Opioid Receptor Mu (Opiate Mu), OPRM1 (gene 4988) (UniProt P35372); test: NVS_GPCR_hOpiate_mu: NovaScreen (NVS) G Protein-Coupled Receptor Assay for human Opioid Receptor Mu (Opiate Mu) (AID 2283290);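 also: hits lower bound tracer signal versus DMSO meaning displacement of the ligand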
# human Opioid Receptor Mu (Opiate Mu), OPRM1 (gene 4988), sequence (P35372 whole entry, looked up): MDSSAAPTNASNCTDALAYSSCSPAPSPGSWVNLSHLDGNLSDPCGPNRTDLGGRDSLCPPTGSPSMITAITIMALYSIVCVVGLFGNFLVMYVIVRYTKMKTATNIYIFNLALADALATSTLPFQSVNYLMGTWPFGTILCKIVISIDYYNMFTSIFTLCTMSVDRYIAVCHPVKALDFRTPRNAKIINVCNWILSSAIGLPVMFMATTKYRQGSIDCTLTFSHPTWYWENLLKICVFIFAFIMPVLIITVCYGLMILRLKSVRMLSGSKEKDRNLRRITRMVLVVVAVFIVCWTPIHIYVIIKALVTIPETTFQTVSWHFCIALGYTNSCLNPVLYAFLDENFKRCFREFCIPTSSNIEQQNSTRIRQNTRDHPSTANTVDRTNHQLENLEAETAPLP
# Procedure, shortened: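 CHO-derived receptor protein, cell-free; radioligand displacement, filtration + scintillation counting, read at 2.5 h. DMSO = negative control/baseline. Primary: 25 uM single conc, duplicate; secondary: concentration series.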
# [17] = molecular target: rat Mineralocorticoid Receptor (MR), Nr3c2 (gene 25672) (UniProt P22199); test: NVS_NR_rMR: NovaScreen (NVS) Nuclear Receptor Binding Assay for rat Mineralocorticoid Receptor (MR) (AID 2283355)
# Procedure, shortened: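 Adrenalectomized rat brain supernatant was dosed with test chemical, then radioligand binding was measured by scintillation counting at 24 h. Initial testing ran in duplicate at 25 uM, followed by concentration series for actives.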
smiles,measurement,setting,value
Nc1ccc(C(=O)O)cc1,AC50,[1],2.62 µM (active)
same,outcome,[2],inactive
same,outcome,[3],inactive
same,outcome,[4],inactive
same,outcome,[5],inactive
same,outcome,[6],inactive
CCCCCCOC(=O)CCCCC(=O)OCCCCCC,outcome,[7],inactive
same,outcome,[8],inactive
same,outcome,[2],inactive
same,outcome,[3],inactive
same,outcome,[4],inactive
same,outcome,[5],inactive
CCCCNS(=O)(=O)c1ccc(C)cc1,AC50,[9],1.72 µM (active)
same,outcome,[8],inactive
same,outcome,[2],inactive
same,outcome,[10],inactive
CCCCCCCCC(CO)CCCCCC (stereo unspecified),outcome,[7],inactive
same,outcome,[8],inactive
same,outcome,[2],inactive
same,outcome,[3],inactive
same,outcome,[4],inactive
same,outcome,[5],inactive
CC(C)[N+](C)(CCOC(=O)C1c2ccccc2Oc2ccccc21)C(C)C,AC50,[11],9.05 µM (active)
same,AC50,[12],10.1 µM (active)
CC1=CP(=O)(c2ccccc2)CC1 (stereo unspecified),outcome,[11],inactive
CCCCNC(=S)NCCCC,AC50,[9],5.23 µM (active)
same,outcome,[8],inactive
same,outcome,[2],inactive
same,outcome,[3],inactive
same,outcome,[4],inactive
same,outcome,[5],inactive
CCC(C)C(=O)OC (stereo unspecified),outcome,[12],inactive
COC(OC)(C(=O)c1ccccc1)c1ccccc1,AC50,[9],25 µM (active)
same,outcome,[13],inactive
same,AC50,[14],25 µM (active)
same,outcome,[14],inactive
Cc1ccc([N+](=O)[O-])cc1N,AC50,[1],13.8 µM (active)
same,AC50,[15],20.8 µM (active)
same,outcome,[8],inactive
same,outcome,[2],inactive
same,outcome,[3],inactive
same,outcome,[4],inactive
C=Cc1cccc(C)c1,outcome,[12],inactive
Nc1ccnc(=O)[nH]1,outcome,[7],inactive
CC(C=O)c1ccccc1 (stereo unspecified),outcome,[16],inactive
Oc1ccc(/C=C/c2cc(O)cc(O)c2)cc1,outcome,[9],inactive
same,AC50,[13],25 µM (active)
same,AC50,[14],2.52 µM (active)
same,outcome,[14],inactive
same,outcome,[17],inactive
CCOC(=O)C1=NOC(c2ccccc2)(c2ccccc2)C1,outcome,[9],inactive
same,outcome,[2],inactive
same,outcome,[3],inactive
same,outcome,[4],inactive
same,outcome,[5],inactive
CC(C)CCCCCOC(=O)CS,AC50,[16],39.8 µM (active)
CCCCCCCOC(=O)c1ccc(O)cc1,outcome,[9],inactive
same,AC50,[13],13.2 µM (active)
same,AC50,[14],3.5 µM (active)
same,AC50,[8],12.3 µM (active)
same,AC50,[2],12.3 µM (active)
same,AC50,[3],5.32 µM (active)
same,AC50,[4],12.2 µM (active)
same,AC50,[5],2.68 µM (active)
same,outcome,[10],inactive
CCCCNS(=O)(=O)c1ccccc1,AC50,[9],25 µM (active)
same,outcome,[8],inactive
same,outcome,[2],inactive
same,outcome,[3],inactive
same,outcome,[4],inactive
same,outcome,[5],inactive
